# About 83,000 compounds went through this panel and 20% of them were active in at least one assay; those are over-represented in the sample as a whole.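 Step 1: grow cells in 96-well plates. Step 2: add test compound at a single concentration. Step 3: incubate 48 h. Step 4: record percent growth.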 Values without a mark were called inactive. Activity calls are given as the source filed them. Rule for the calls: active = growth percent below 10; inactive = the rest.
# Tests used:
# Experiment in all cases: NCI-60 one-dose screen, 48 h (100 = growth as untreated, 0 = no growth, -100 = all killed)
# Conditions in all cases: 10 µM unless noted
# [1] = system: NCI-H23 lung
# [2] = system: NCI-H226 lung
# [3] = system: NCI-H322M lung
# [4] = system: HOP-62 NSCLC
# [5] = system: NCI-H460 lung
# [6] = system: HOP-92 NSCLC
# [7] = system: NCI-H522 lung
# [8] = system: A549/ATCC NSCLC
# [9] = system: 786-0 renal
# [10] = system: COLO 205 colon
# [11] = system: DU-145 prostate
# [12] = system: K-562 leukemia
# [13] = system: MALME-3M melanoma
# [14] = system: MDA-MB-231 breast
# [15] = system: RXF 393 renal
# [16] = system: SF-268 CNS
# [17] = system: SF-295 CNS
# [18] = system: SF-539 CNS
# [19] = system: UACC-257 melanoma
# [20] = system: M14 melanoma
SMILES,growth [1],growth [2] [%],growth [3] [%],growth [4] [%],growth [5] [%],growth [6] [%],growth [7],growth [8] [%],growth [9],growth [10] [%],growth [11] [%],growth [12] [%],growth [13],growth [14] [%],growth [15],growth [16],growth [17] [%],growth [18],growth [19],growth [20]
CCOC(=O)C/C(=N\Nc1cc(=O)[nH]c2ccc(Br)cc12)C(=O)OCC,91.2%,86.9,92.9,95.9,101,76.2,95.2%,106,106%,107,104,24.2,90.5%,102,104%,100%,102,99.8%,111%,96.8%
CCCCn1c(=O)[nH]c(N)c([C@@H]2c3c([nH]c(=O)n(CCCC)c3=O)Oc3ccc4ccccc4c32)c1=O,13%,92,74.9,73.6,15.4,83.3,59%,94.6,77.8%,59.3,47.5,76.3,38.5%,55.4,99.6%,8.16% (active),89.1,95.8%,93%,31.1%
C=CC(=O)N1CCN(c2cccc(Oc3nccc(Nc4nnc(-c5ccc(Br)cc5)s4)n3)c2)CC1,79%,88.8,92.3,62.2,25.6,88.3,-2.86% (active),47.3,73.5%,63.4,78.5,22.2,65.2%,75.2,74.7%,74.8%,55.8,72.7%,80.6%,44.9%
O=C(NNC(=O)c1ccc(NC(=O)c2ccccn2)cc1)Nc1ccc([N+](=O)[O-])cc1,106%,94.2,95.7,96.1,107,96.7,100%,100,96.5%,114,106,107,98%,103,99.9%,95.5%,98.9,60.9%,106%,100%
O=C(O)CCN1C(=O)/C(=C/C(Cl)=C/c2ccccc2)SC1=S,21.3%,23.6,61,53.9,16.6,53.7,10.6%,44.8,9.92% (active),13,22.2,14.5,36.1%,49.9,-10.2% (active),26.5%,51.5,10.2%,33.3%,10.3%
N#Cc1c(-c2ccc(Cl)cc2)nc(NN2C(=O)c3ccccc3C2=O)nc1N1CCOCC1,97.2%,99.9,111,97.9,106,99.8,97.5%,107,99.8%,110,107,97,109%,105,107%,99.3%,101,101%,108%,101%
O=C(Nn1c2c(sc1=NC1CC1)C(=O)c1ccccc1C2=O)c1cc2ccc1CCc1ccc(cc1)CC2,9.63% (active),64.9,96,54.1,53.9,95.5,37.3%,67.7,68.6%,96.3,33.2,25.9,-64.3% (active),15.4,53.7%,45.2%,79.6,5.17% (active),-28.6% (active),-21.8% (active)
O=C(N/N=C/c1c(Cl)cccc1Cl)c1cccnc1Nc1cccc(C(F)(F)F)c1,44.3%,18.4,35,40.2,15,14.7,1.47% (active),51,42.6%,15.1,49.3,73.9,54.3%,55.9,68.1%,39.3%,28.8,34.1%,56%,37.3%
